# According to PubChem BioAssay AID623868 (Vanderbilt High Throughput Screening Facility, 2012):
# The campaign covered roughly 2,100 compounds. About 760 (36%) were called active. These entries were drawn from the full list. A number with no mark means an inactive call.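 Rule for the calls: active = thallium-flux fluorescence traces judged by eye to show enhanced or reduced glutamate response, manual score 1 or -1, so both directions (some results past the limit were not filed as active); inactive = the rest, including fluorescent or raised-baseline compounds.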
# Test: non-GIRK thallium flux modulation in mGlu8 cells, confirmation, counter-screen for GIRK activator project, cell-based, HEK-293 rmGlu8, no GIRK (AID 623868);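 note: extra codes mark interference with 3 for fluorescent and 4 for baseline rise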
# Settings: thallium flux fluorescence, at 10 µM, actives lie on both sides, codes: 1 enhancer, -1 blocker, 0 none, thallium stimulus containing EC20 glutamate
row,Compound,manual score
1,COc1cccc(C(=O)NC(=S)Nc2ccc3c4c(cccc24)CC3)c1,1 (active)
2,CN1CCN(C(=O)Nc2cccc3ccccc23)CC1,0
3,Cc1ccnc(NC(=S)NC(=O)c2cccs2)c1,1 (active)
4,COc1ccccc1/C=C/C=N\N1CCN(Cc2ccccc2Cl)CC1,0
5,CCOc1ccc(C(=O)CN2CCN(S(=O)(=O)c3ccc(Br)cc3)CC2)cc1,0
6,CCC(=O)Oc1oc(-c2ccccc2)nc1C=Nc1ccccc1OC,-1 (active)
7,O=C(COC(=O)c1cccc(N2C(=O)c3ccccc3C2=O)c1)Nc1ccccc1,0
8,Cc1cc(C)n(-c2nnc(C)n2/N=C/c2ccccc2OCc2ccccc2Cl)n1,-1 (active)
9,O=C(NC(=S)NC1CCCCCC1)c1cncc(Br)c1,1 (active)
10,Cc1cccc(NC(=O)COc2ccc(Br)cc2/C=N/O)c1,0
11,Cc1cccc(OCC(=O)NC(=S)Nc2ccccc2N2CCOCC2)c1,0
12,CCOC(=O)C1=C(NC(=S)NC(=O)c2ccccc2)c2ccccc2CC1C(C)C (stereo not drawn),0
13,COc1ccc(C(C)n2c(C)c3c(C)nnc(C)c3c2C)cc1 (stereo not drawn),0
14,CCOc1ccc2nc(/N=C/c3c(C)[nH]n(-c4ccc(C)cc4)c3=O)sc2c1,1 (active)
15,Cc1ccc(N=Cc2cc3c(cc2O)OC(N)=C(C#N)C3c2ccccc2)cc1 (stereo not drawn),-1 (active)
16,CC(C)CN1C(=O)/C(=C/c2cccs2)NC1=S,1 (active)
17,COc1ccccc1NC(=O)c1ccc(S(=O)(=O)N2CCCC2)cc1,0
18,COc1ccc(OC)c(Nc2cc(-c3ccccc3)nc(N)n2)c1,0
19,COCCn1c(CN(Cc2ccccc2)Cc2ccccc2)nc2c1c(=O)n(C)c(=O)n2C,0
20,Cc1cc(C)c2nc(SCC(=O)NCCC3=CCCCC3)cc(C)c2c1,1 (active)
21,C/C(=N\NC(=S)Nc1cccc(C)c1)c1cccc(N)c1,1 (active)
22,Cc1ccccc1Cn1cc(NC(=O)c2nc3ncccn3n2)cn1,0
23,COc1cc(Cl)cc2c1Sc1ccccc1/C2=C/CCN(C)C,0
24,COc1ccc(/C(C)=N/NC(=S)NCc2ccco2)cc1,1 (active)
25,O=S(=O)(c1ccc(-c2nnc(SCc3nnc(-c4ccccc4)o3)o2)cc1)N1CCCC1,0
26,CCCCCCc1cc2cc(-c3nnc(-c4cc(OC)c(OC)c(OC)c4)o3)c(=O)oc2cc1O,3
27,O=C(NNc1ccccc1Br)C(=O)n1ccc2ccccc21,1 (active)

row,Compound,manual score
1,CC(C)CC(=O)NC(=S)N(Cc1ccccc1)Cc1ccccc1,1 (active)
2,CCc1nc(SCC(=O)N2CC(=O)Nc3ccccc32)c2c(C)c(C)sc2n1,1 (active)
3,CCOC(=O)/C(C#N)=C/C1=C(N2CCCC2)CC(C)(C)OC1,0
4,O=C(CSc1cccc2cccc(Cl)c12)NCc1cccs1,0
5,CNC(=S)N/N=C(\C)c1ccc(C)c(C)c1,0.5
6,Cc1cccc(-n2c(C)nc3sccc3c2=O)c1,0
7,COC(=O)c1sccc1NC(=O)CSc1ccccc1NS(=O)(=O)c1cc(Cl)ccc1Cl,1 (active)
8,N=c1c2c(ncn1CCN1CCOCC1)Oc1ccc3ccccc3c1C2c1ccccc1 (stereo not drawn),0
9,CC1CCN(c2ccc(/C=N/n3nnnc3N)cc2[N+](=O)[O-])CC1,0
10,CNC(=S)SCCOc1ccc(C)cc1,3
11,CCN(CC)S(=O)(=O)c1cccc(S(=O)(=O)c2cccc(S(=O)(=O)N(CC)CC)c2)c1,0
12,Fc1ccc(-c2nnc3ccc(N4CCc5ccccc5C4)nn23)cc1,0
13,COc1ccc(-c2c(S(=O)(=O)c3ccccc3)cnn2-c2ccccc2)cc1,0
14,CC(C)(C)c1ccc(C(=O)NC(=S)Nc2nc3c(s2)CCCC3)cc1,1 (active)
15,O=C(NC(Nc1nc2ccc([N+](=O)[O-])cc2s1)(C(F)(F)F)C(F)(F)F)c1ccccc1,1 (active)
16,COc1ccc(NC(=O)Nc2cc(C)ccc2OC)cc1,0
17,CCn1c(-c2cc3ccccc3cc2O)n[nH]c1=S,0
18,Cc1nc(NCCc2ccc(S(N)(=O)=O)cc2)c2c(C)c(C)sc2n1,1 (active)
19,N#CC1=C(N)Oc2n[nH]c(-c3cccs3)c2C1c1ccco1 (stereo not drawn),3
20,CCOC(=O)C1(C(C)(C)CC)CC(CSc2nc3ccccc3[nH]2)OC1=O (stereo not drawn),0
21,Cc1cc(=S)[nH]c2c(C)cccc12,1 (active)
22,CCCN(CCC)C(=S)NC(=O)c1ccc(Cl)cc1Cl,1 (active)
23,CC(=O)c1cccc(NC(=S)NC(=O)c2cccc(C)c2)c1,0.5
24,CCOC(=O)Cc1csc(NC(=O)Nc2ccccc2)n1,0
25,Cc1cccc(OCC(O)CN2C(C)(C)CC(O)CC2(C)C)c1 (stereo not drawn),0
26,O=C(/C=C/c1ccccc1)C1C(=O)c2ccccc2C1=O,1 (active)
